Experimental data as given in ChEMBL document CHEMBL3988442, “University of Dundee, Small-Polar-MMV Screening Library” (2021).
Among all 48,000 compounds or so, about 13,000 (27%) showed an effect of 50% or more. The list shows a part of the results.

The molecules below were run on Wolbachia pipientis (assay: Anti-Wolbachia Cell-Based Screen). Details: 5 µM.
Format: functional
Design: scale not given: in the data most compounds retested in dose-response had high values

| SMILES | Percent Effect [%] |
| --- | --- |
| CCC(=O)NC(C)c1ccccc1C (configuration not stated) | 111 |
| CSCCC(NC(=O)c1ccc2ccccc2n1)C(=O)N(C)C (configuration not stated) | -7.928 |
| O=C1CCc2cc(S(=O)(=O)NC(=O)c3ccc4c(c3)COC4)ccc2N1 | -36.98 |
| Cc1nn(C)c2nc(NCCOCCO)sc12 | -15.08 |
| CCNc1nc(-c2cccnc2)c(-c2ccnc(NCCO)n2)s1 | 103.5 |
| Cc1nc(-c2cc(C(=O)N3CCN(C)CC3)c3ccccn23)cn1C | 1.368 |
| Cc1ccc(C)c(CC(=O)Nc2cccc(C(=O)N(C)C)n2)c1 | -5.2 |
| Cn1cc(S(=O)(=O)NC(CO)Cc2c[nH]c3ccccc23)cn1 (configuration not stated) | -17.12 |
| O=C(c1ccc(Cl)cc1)N1CCC2(C1)C(=O)Nc1ccccc12 (configuration not stated) | 123 |
| CN1CCCN(C(=O)c2cc(-c3cc[nH]n3)n3ccccc23)CC1.O=C(O)C(F)(F)F.O=C(O)C(F)(F)F | 9.313 |
| Cc1ccc(CNCCOc2ccc(S(C)(=O)=O)cc2)cc1 | 14.5 |
| CSc1ccc(S(=O)(=O)NC2CNC(=O)C2)cc1 (configuration not stated) | -0.4933 |
| O=C(NC1CCN(C(=O)C2CCCCC2)C1)c1ccncc1Cl (configuration not stated) | 79.99 |
| Cc1csc(CNC(=O)CCCc2cccs2)n1 | 21.24 |
| Cc1cnc(CN2CCCC2c2noc(C)n2)cn1 (configuration not stated) | -5.918 |
| O=C(NCCCO)C1CC(=O)N(c2n[nH]c3cccc(F)c23)C1 (configuration not stated) | 13.85 |
| COCCNC(=O)c1ccc2c(=O)n3c(nc2c1)CCN(C)CC3 | 94.74 |
| CC(=O)N1Cc2ccccc2OC2(CCN(C(=O)C3CCOC3)CC2)C1 (configuration not stated) | 188.7 |
| Cc1cccc(C(C)(C)NC(=O)CCS(C)(=O)=O)c1 | 2.509 |
| CS(=O)(=O)Cc1nc(CN2CCc3ccccc3CC2)cs1 | 14.86 |
| CCC(C)CN1CCC(n2cc(C3CCCCC3)nn2)CC1 (configuration not stated) | -12.86 |
| CS(=O)(=O)c1cccc(C(N)c2ccc(F)c(F)c2)c1.Cl (configuration not stated) | -2.394 |
| CN(Cc1ncnn1C)c1ccnc(Cc2ccccc2)n1 | -0.8819 |

| SMILES | Percent Effect [%] |
| --- | --- |
| COc1ncccc1NC(=O)NC1CCCN(c2ncccn2)C1 (configuration not stated) | 123 |
| CCN(CC)c1ncnc2c1CCN(c1ccc(C)nn1)CC2 | 109.1 |
| COc1ccnc(N2CCC3(CCCN(CC4CC4)C3=O)C2)n1 (configuration not stated) | -5.296 |
| CN(C)S(=O)(=O)N1C[C@@H](Oc2ccccn2)[C@H]2OCCC[C@H]21.O=C(O)C(F)(F)F | -0.1257 |
| CCS(=O)(=O)N1CCc2ncnc(OC)c2CC1 | 0.7096 |
| CN(Cc1cccc(OC(F)(F)F)c1)C(=O)c1ccncc1F | 3.384 |
| O=C(Cc1ccc2c(c1)OCCO2)N1CCCC(n2cccn2)C1 (configuration not stated) | 7.45 |
| CN(Cc1cc(F)ccc1F)CC(C)(CO)CO | 17.08 |
| CCN1CCOCC2(CCCN(C(=O)c3cnccn3)C2)C1 (configuration not stated) | 95.08 |
| CCC(C)(NCC(=O)Nc1nc(C)cs1)c1nc(C)cs1 (configuration not stated) | -9.944 |
| CCN(CC(=O)NC)C(=O)Cc1nc(-c2ccco2)oc1C | -1.768 |
| Fc1ccc(CNC2CCN(CCc3ccncc3)CC2)cc1F | -3.888 |
| Cc1csc(-c2cccc(NC(=O)NCC(C)(C)C(N)=O)c2)n1 | 1.71 |
| Cc1nc(CCNC(Cc2ccncc2)C(F)(F)F)cs1 (configuration not stated) | -2.78 |
| CCN(CC)c1ccc(-c2nc(-c3cccc(OC)c3OC)no2)cn1 | -1.328 |
| Cn1ncc2c(=O)[nH]c(CN3CCCC3CC(C)(C)C)nc21 (configuration not stated) | 114.1 |
| Cc1c[nH]nc1C1CCCN1Cc1ncc[nH]1.O=CO (configuration not stated) | 85.61 |
| CCc1ncnc2c1CCN(C(=O)N1CCCC1)CC2 | 16.14 |
| COCC(=O)NCc1cccc(Br)c1 | -15.74 |
| COCC(NC(=O)NCc1ccc(C)c(F)c1)c1ccco1 (configuration not stated) | 5.842 |
| O=C(C1CCCC1)N1CCCC2(CCN(c3cnccn3)CC2)C1.O=C(O)C(F)(F)F | -29.32 |
| COc1cccc(CNC(=O)C(C)N2CC(n3nc(C)cc3C)C2)c1 (configuration not stated) | -5.224 |
| Cc1ccc2c(n1)N(CC1CC1)CCN(Cc1cnn(C)c1)C2 | 122.1 |

| SMILES | Percent Effect [%] |
| --- | --- |
| CCc1nc(C2CCCN(C(=O)NC3CC3)C2)no1 (configuration not stated) | 109.2 |
| COCCN1C(=O)CC[C@]12CC[C@@H](NCc1cccc(C)n1)CC2.O=C(O)C(F)(F)F | -11.86 |
| CC(C)(C)c1noc(CN2CCCN(Cc3cccs3)CC2)n1 | 1.032 |
| O=C(O)c1cc(-c2cccnc2)cc(S(=O)(=O)N2CCCCCC2)c1 | -2.874 |
| COCC(O)CN(C)c1ccnc2cc(Br)ccc12 (configuration not stated) | 92.3 |
| COc1ccccc1OCc1cc(C(=O)NC[C@@H]2CCCN2)n[nH]1 | -26.39 |
| O=C(NCCO)NCC(c1ccccc1)N1CCc2sccc2C1 (configuration not stated) | 12.78 |
| Cc1ncc(CN(C)CC(O)c2ccc(OC(F)(F)F)cc2)s1 (configuration not stated) | -20.59 |
| CCn1nnc2c1C(COC)CN(C(=O)Cc1cccs1)C2 (configuration not stated) | -3.417 |
| CSc1ccc2cc(CN(C)CCO)c(=O)[nH]c2c1 | -7.247 |
| Cn1c(=O)n(C)c2nc(Cl)c(CC(=O)c3ccccc3)n2c1=O | 119.1 |
| O=C(NCc1ccco1)c1ccc(N2CCOCC2)cc1 | -7.738 |
| CN1CCN(c2ccc(NC(=O)c3ccccn3)c(C(F)(F)F)c2)CC1 | -8.677 |
| CCSc1ccc(C(C)NC(=O)CCS(C)(=O)=O)cc1 (configuration not stated) | -10.2 |
| c1ccc(Cn2ccnc2CN2CCOC(Cn3cccn3)C2)cc1 (configuration not stated) | 5.197 |
| Cn1cc(C(=O)N2C[C@@H]3CN(S(C)(=O)=O)CCO[C@@H]3C2)cn1 | 95.46 |
| Cc1nnc(CN2CCN(C)C3(CCC(=O)N(CCO)CC3)C2)s1 (configuration not stated) | 5.792 |
| O=C1CN(C(=O)OCc2ccccc2)CC(O)CN1Cc1ccco1 (configuration not stated) | 93.23 |
| O=C(CCn1c(=O)oc2ccccc21)NCC(O)c1ccc(Cl)cc1 (configuration not stated) | 131.9 |
| CCOc1ccc(Cl)c(C(=O)N2CCN(C(=O)c3ccoc3C)CC2)n1 | -0.3279 |
| COc1ccc(CN2CCO[C@@H]3C[C@@H](C(=O)NC(C)C)C[C@H]32)cc1.O=C(O)C(F)(F)F | -0.6614 |
| COc1cc(CNC(=O)Nc2nnc(C3CC3)s2)ccc1O | -2.048 |
| CCCOc1cccc(CNC(=O)CN2CCN(C)CC2C)c1 (configuration not stated) | -6.684 |

| SMILES | Percent Effect [%] |
| --- | --- |
| O=C(c1cccc(-c2ncc[nH]2)c1)N1CC[C@H](CO)[C@@H](O)C1 | -2.343 |
| CCn1cnnc1CCNC(=O)c1ccc(Br)cc1F | -14.54 |
| Cc1cnc(Cn2cc(-c3cccc(C(C)N(C)C)c3)nn2)cn1 (configuration not stated) | -24.3 |
| CCOc1ncccc1NC(=O)N1CCN(c2cccc(C)c2C)CC1 | -4.888 |
| Cc1nc2cc(OCc3nc(C(=O)NC(CO)CO)co3)ccc2s1 | -12.2 |
| COCCn1ccc2ccc(C(=O)N3CCN(C(C)=O)CC3)cc21 | 108.9 |
| O=C(c1ccccc1)N1CCC2(CC1)CC(Oc1ccccc1)CO2 (configuration not stated) | 2.639 |
| COCCN(C)C[C@@H]1CN(C(=O)c2ccc(O)c(Cl)c2)C[C@@H]1CO | 127.9 |
| Cc1ccc(CCN2C(=O)CC[C@H]3CN(Cc4cnn(C)c4)CC[C@H]32)o1 | 42.08 |
| Cc1ccsc1C(=O)Nc1cnn(CC(=O)NC2CCCC2)c1 | 2.464 |
| CC(C)c1nc(N2CC[C@@H](N(C)CCc3ccccn3)[C@H](O)C2)no1 | -7.34 |
| COc1ccc(N(Cc2ccco2)C(=O)C2CCOC2)cc1F (configuration not stated) | -6.319 |
| COc1cccc(C(C(=O)O)N(C)Cc2ccc(C)o2)c1 (configuration not stated) | 105.1 |
| Cc1ccc(CN(C)C(=O)NCC(C)(C)S(C)(=O)=O)s1 | -13.6 |
| CC(C)CN1CC[C@@H]2[C@H](CC1)N(C(=O)c1ccccc1)CCS2(=O)=O.O=C(O)C(F)(F)F | -7.451 |
| COc1cccc(C2CCCN2Cc2nc3c(cnn3C)c(=O)[nH]2)c1 (configuration not stated) | -3.209 |
| CC(C)N(CCNC(=O)N1CCCC(N(C)C)C1)C1CC1 (configuration not stated) | 3.264 |
| Cn1ncc(Cl)c1C(=O)NCCN1CCC(O)(c2ccc(F)cc2)CC1 | 129.2 |
| Fc1cnc(N2C[C@@H]3C[C@@H](c4nc(C5CC5)cs4)O[C@@H]3C2)nc1.O=C(O)C(F)(F)F | 94.12 |
| Cn1cc2c(n1)C(CNCc1ccco1)OCC2.O=C(O)C(F)(F)F.O=C(O)C(F)(F)F (configuration not stated) | 145.8 |
| CNc1cc2c(nn1)CCN(C(=O)c1ccoc1)C2 | 3.239 |
| Cc1ccc(CNC(=O)N2CCCCC2CCNS(C)(=O)=O)cc1 (configuration not stated) | -22.58 |
| CCc1ncnc2c1CCN(Cc1ccc3c(c1)OCO3)CC2.O=C(O)C(F)(F)F | 106.3 |

| SMILES | Percent Effect [%] |
| --- | --- |
| O=C1CC(NCc2ccncc2)CN1Cc1cccc(F)c1 (configuration not stated) | -21.37 |
| CCN(C(C)=O)C1CCN(c2nccc(C3CCCC3)n2)C1 (configuration not stated) | 3.77 |
| O=C(O)C(F)(F)F.c1cnc(N2CC[C@@H](OCC3CC3)[C@@H]2Cc2cccnc2)nc1 | 125.6 |
| Cc1c(C(=O)N2CCC(O)(CN(C)C)C2)c2cc(O)ccc2n1C (configuration not stated) | -4.838 |
| Cn1ccnc1CN1CCN(CC(O)c2cc(F)ccc2F)CC1 (configuration not stated) | 92.89 |
| COc1ccc(COCC(O)CNC(=O)c2cccnc2)cc1 (configuration not stated) | 15.02 |
| CC(C)C(C(=O)N1CCCN(c2cccnn2)CC1)n1cncn1 (configuration not stated) | 101.3 |
| Cc1nc(N)ncc1C(=O)N1CCCC(CCc2ccccc2F)C1 (configuration not stated) | 102.1 |
| CN1CCN(C(=O)c2nc3c(o2)CN(C(=O)c2cccnc2)C3)CC1.O=C(O)C(F)(F)F.O=C(O)C(F)(F)F | 7.797 |
| COc1ccccc1OCCCc1cncc(C(N)=O)c1 | -13.5 |
| Cn1ccc(NC(=O)CN2C[C@H]3CC[C@@H]2CN(S(C)(=O)=O)C3)n1 | 4.015 |
| Cc1nn(C)c(Cl)c1C1CCCN1c1ncnc2sccc12 (configuration not stated) | -14.86 |
| CCn1cc(C(=O)Nc2ccc(C)cc2C(=O)NC)cn1 | -4.213 |
| CCOCc1ccc(NC(=O)C(C)C)cc1 | 2.83 |
| O=C(C1CCCC1)N1CCC(Nc2ccncn2)CC1 | 23.24 |
| Cc1cc(NCC(=O)N(C)C(C)c2cccs2)c(C(N)=O)cc1F (configuration not stated) | -3.325 |
| COc1ccc(OCC(=O)NC(C)c2ccc(F)cc2)c(C(=O)O)c1 (configuration not stated) | -8.723 |
| CO[C@H]1CCN(C(=O)c2ccc3[nH]nnc3c2)C[C@@]12CCCO2 | 102.9 |
| CCc1cc(NCCNc2ccncc2C)n2nc(C)c(C)c2n1 | 11.08 |
| COc1cc(-c2cc(NC3CCCC3)nc3[nH]ccc23)nc(N)n1 | -4.005 |
